# Several values for one entry are separate records, joined by “and”; a condition that tells them apart may be missing. Equal entries are not always repeated. Hit rate of the full screen: of about 210,000 compounds, about 1,300 (0.62%) were called active.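 Rule for the calls: active = inhibition of 40% or more; inactive = the rest.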 The full list was thinned out, with actives kept by preference. Some compounds were tested as several samples or in several runs, with calls that do not always agree.
# Target: Kallikrein-5 (Homo sapiens) (UniProt Q9Y337)
# Test: inhibition of kallikrein 5 (hK5) activity – biochemical, 1536-well, primary screen (AID 873);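 note: 0% = enzyme controls without compound and 100% = no-enzyme blanks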
# Settings: recombinant hK5, fluorogenic AMC substrate cleavage; at 5 µM; stronger effect = higher value
# Chain of Kallikrein-5 (Homo sapiens) (Q9Y337 67-293 limits assumed): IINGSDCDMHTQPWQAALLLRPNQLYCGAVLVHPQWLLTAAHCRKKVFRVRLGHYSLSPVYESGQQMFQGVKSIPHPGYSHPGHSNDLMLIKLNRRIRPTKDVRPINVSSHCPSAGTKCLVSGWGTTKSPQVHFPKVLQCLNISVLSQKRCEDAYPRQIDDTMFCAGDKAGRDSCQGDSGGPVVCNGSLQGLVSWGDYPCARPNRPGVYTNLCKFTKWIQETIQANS
row,Compound,inhibition
1,COC(=O)c1nc(NC(=O)c2ccc(F)cc2)n[nH]1,1.4% (inactive)
2,CC(C)N(C(=O)c1ccc(-c2ccccc2F)cc1)C(C)C,52.5% (active)
3,O=C(NC1CCCCC1)c1cc(C2CC2)on1,-1.29% (inactive)
4,COC(=O)C1=C(C)NC(=O)NC1/C=C/c1ccccc1 (stereo not drawn),-24.4% (inactive)
5,CCc1c(C)nc2c(-c3ccccc3)c(C)nn2c1Nc1ccc(NC(C)=O)cc1,-10.1% (inactive)
6,COc1ccc(/C=C/c2nnc(NC(=O)C(C)C)s2)cc1,0.65% (inactive)
7,Cc1ccc(N2C(=O)CC(Nc3cccc4ccccc34)C2=O)cc1 (stereo not drawn),0.34% (inactive)
8,Cc1c(C(=O)N/N=C/c2ccccc2)[nH]c2c([N+](=O)[O-])cccc12,7.11% (inactive)
9,COC(=O)c1ccc(NC(=O)c2ccco2)cc1,-16.9% (inactive)
10,C=CCn1c(SCCOc2ccc(OC)cc2)nnc1C(NC(=O)c1ccc(OC)cc1)C(C)C (stereo not drawn),2.79% (inactive)
11,CCC(C)OC(=O)C(C)Oc1ccc(-c2ccccc2)cc1 (stereo not drawn),54.9% (active)
12,O=C(O)CCn1cc(/C=C/C(=O)c2ccc(Cl)cc2)c(-c2cccc(Br)c2)n1,121% (active)
13,Cc1cc(C)n(CC(C)NCc2c(C(=O)N3CCOCC3)nc3c(C)cccn23)n1 (stereo not drawn),1.63% (inactive)
14,CCN1C(=O)/C(=C2/Sc3ccccc3N2CCCS(=O)(=O)O)SC1=S,-2.57% (inactive) and 43.4% (active)
15,COc1cc(C)nc(N2CCCC(C(=O)NCC(C)C)C2)n1 (stereo not drawn),61.5% (active)
16,Cc1ccc(C(O)P(=O)(OC(C)C)c2ccc(N(C)C)cc2)cc1 (stereo not drawn),-0.37% (inactive)
17,Cc1cc2c(cc1C)N(Cc1ccccc1)C1=NCCCN12,-0.81% (inactive)
18,CCN(CC)S(=O)(=O)c1ccc(NC(=O)CN(c2cccc(F)c2)S(C)(=O)=O)cc1,-2.67% (inactive)
19,Brc1ccc2ncnc(NCc3cccnc3)c2c1,-4.89% (inactive)
20,CC(C)CNC(=O)C1CCCN(S(=O)(=O)c2ccc(-n3cnnn3)cc2)C1 (stereo not drawn),11.1% (inactive)
21,O=C(Cn1cc(C(=O)c2cccs2)c2ccccc21)NCc1cccs1,-1.96% (inactive)

row,Compound,inhibition
1,COc1ccc(Cl)cc1NC(=O)CCN1CCOCC1,-1.88% (inactive)
2,Cn1c2ccc(F)cc2c2nnc(NN)nc21,3.58% (inactive)
3,Cn1c2c(c(=O)n(C)c1=O)C1c3ccccc3OCC1C(C)(C)O2 (stereo not drawn),-2.4% (inactive)
4,COCc1cc(=O)[nH]c(-c2ccc(C(F)(F)F)cc2)n1,-1.98% (inactive)
5,COCCNC(=S)N1CCN(C)CC1,0.97% (inactive)
6,COC(=O)c1sccc1NC(=O)CC1C(=O)NCCN1C(=O)Nc1ccc(F)cc1F (stereo not drawn),-1.42% (inactive)
7,C=CCN(C(=O)Nc1ccc2oc(C)nc2c1)c1ccccc1,-6.89% (inactive)
8,Cc1cccc(NC(=S)Nc2ccc(Cl)c(Cl)c2)c1,-7.18% (inactive)
9,Cc1ccc(OCC(=O)Nc2nnc(-c3ccco3)s2)cc1,-1.13% (inactive)
10,O=c1c(/C=N/O)coc2ccc(Cl)cc12,3.19% (inactive)
11,CNC(=O)C(NC(=O)c1ccccc1)=C(C)C,0.73% (inactive)
12,CC(C)(C)C(=O)NNC(=O)c1ccc(Oc2cc(Cl)cc(Cl)c2)o1,4.32% (inactive)
13,COn1c(-c2ccc(Cl)cc2Cl)nc2ncccc21,-1.75% (inactive)
14,CC(C)c1ccc(NC(=S)NNc2ccc(Cl)c(C(=O)O)c2)cc1,5.6% (inactive)
15,Cc1nc(SCC(=O)N2CCc3ccccc3C2)c2c(C)c(C)sc2n1,59.1% (active)
16,C/C(Cc1ccccc1)=N\NC(=O)CNC(=O)c1cccc(Br)c1,-15.8% (inactive)
17,C/C(=N\NC(=S)NCc1ccccc1)c1ccc(Cl)cc1,56.7% (active)
18,O=C(Cn1c[n+](CC(=O)c2ccc([N+](=O)[O-])cc2)cn1)c1ccc([N+](=O)[O-])cc1,-1.7% (inactive)
19,CC1CC(C)CN(S(=O)(=O)c2cccc(C(=O)N3C(=O)c4cccc(N)c4C3=O)c2)C1 (stereo not drawn),83.1% (active)
20,CCC(=O)/C=C1\Sc2ccccc2N1CC,-8.47% (inactive)
21,CCOC(=O)c1ccc(NC(=O)c2cc(=O)[nH]c3ccccc23)cc1,-1.31% (inactive)

row,Compound,inhibition
1,CCC(=O)Nc1ccc(C(=O)Nc2cccc(OC)c2)cc1,-2.36% (inactive)
2,CC(C)(C)n1nnnc1C(c1cccs1)N(Cc1cccnc1)CC1CCCO1 (stereo not drawn),45% (active)
3,O=C(CN1CCN(C/C=C/c2ccccc2)CC1)Nc1ccc(F)cc1F,0.73% (inactive)
4,O=C(c1cccc(C(=O)N2CCc3ccccc32)n1)N1CCc2ccccc21,-28.7% (inactive)
5,CCSc1nc(C)nc2c1oc1ccccc12,2.97% (inactive)
6,COc1ccccc1-n1cnc2cc(NS(=O)(=O)c3ccccc3)ccc21,53.3% (active)
7,CCc1ccccc1NC(=O)c1cccs1,-5.15% (inactive)
8,CCS(=O)(=O)c1cc([N+](=O)[O-])c(Sc2ccccc2N)s1,3.91% (inactive)
9,Cc1cccc(NC(=O)/C(=C\c2ccco2)NC(=O)c2ccccc2)c1,-17.2% (inactive)
10,CCOc1ccc(/C(O)=C2\C(=O)C(=O)N(c3ccc(OC)cc3)C2c2ccccc2[N+](=O)[O-])cc1 (stereo not drawn),-0.1% (inactive)
11,Cc1ccccc1Cn1c2ccccc2c2cnn(CC(=O)NCc3ccco3)c(=O)c21,1.05% (inactive)
12,COC(=O)c1nc(NC(=O)c2ccccc2)n[nH]1,45% (active)
13,NC(=O)Cc1ccc2c(c1)[nH]c1ccccc12,49.5% (active)
14,Cc1ccc(NNC(=O)C2CCC2)cc1C,-0.44% (inactive)
15,Cc1cccc(NC(=S)Nc2ccc(Br)cc2)c1,3.76% (inactive)
16,CCOc1ccccc1NC(=O)CCN1CCN(S(=O)(=O)c2ccc(OC)cc2)CC1,0.91% (inactive)
17,Cc1ccccc1CSc1nnc(CCCCCNC(=O)OC(C)(C)C)o1,0.98% (inactive)
18,COc1cccc(NC(=O)CS(=O)(=O)c2cn(CC(=O)N3CCOCC3)c3ccccc23)c1,-2.04% (inactive)
19,O=C(NCCc1ccccc1)c1ccc(OCCOc2ccccc2)cc1,79.7% (active)
20,Cc1cccc(N(C)C(=O)c2cc3c(=O)[nH]c4ccc(C)cc4c3s2)c1,1.34% (inactive)
21,Cc1ccc(Oc2cnn(-c3ccccc3)c(=O)c2Br)cc1,-20.9% (inactive)

# — PubChem BioAssay AID873 (PCMD, 2007)
